# Tests used:
# Assay in all cases: DAPPL (digital affinity profiling via proximity ligation, sequencing); 10 mM Tris-HCl pH 7.5, 50 mM NaCl, 1 mM DTT, 4% glycerol, room temperature, 30 min; GST-TFs on glutathione beads, 16-mer random dsDNA library, 0.1% formaldehyde crosslink after washing; high values mean tight binding
# Settings in all cases: protein: recombinant; tags: N-terminal GST; dsDNA, one strand shown
# FLI1 = biological target: T1, FLI1 (Homo sapiens, UniProt Q01543 1-452)
# T1 sequence: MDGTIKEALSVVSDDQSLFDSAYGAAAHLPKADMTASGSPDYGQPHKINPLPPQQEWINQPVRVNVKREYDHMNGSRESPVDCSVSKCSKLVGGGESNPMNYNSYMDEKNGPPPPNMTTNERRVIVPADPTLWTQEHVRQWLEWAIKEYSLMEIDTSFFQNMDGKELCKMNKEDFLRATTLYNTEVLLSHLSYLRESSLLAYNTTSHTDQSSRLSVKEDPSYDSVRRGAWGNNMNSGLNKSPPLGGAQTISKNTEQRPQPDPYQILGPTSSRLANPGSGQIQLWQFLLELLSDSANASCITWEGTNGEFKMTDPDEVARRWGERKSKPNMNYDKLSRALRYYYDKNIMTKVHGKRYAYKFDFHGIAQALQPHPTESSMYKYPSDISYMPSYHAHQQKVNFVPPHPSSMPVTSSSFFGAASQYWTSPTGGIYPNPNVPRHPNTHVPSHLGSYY
# In short: (§1)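 After expression in yeast as GST fusions, human transcription factors were bound to glutathione beads, DNA-barcoded and mixed with a tag-only sample. The pools were incubated with 200 nmole of a 16-mer random double-stranded DNA library in Tris/NaCl/DTT/glycerol buffer (30 min, room temperature), washed and crosslinked with 0.1% formaldehyde. Proximity ligation with BsaI/T4 ligase ran for 1 h at 37 °C, before PCR amplification and sequencing on an Illumina NextSeq500. Binding signal is a hexamer's read frequency for a factor divided by its frequency for the tag-only sample.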
# ELK1 = biological target: T2, ELK1 (Homo sapiens, UniProt P19419 1-428)
# T2 sequence: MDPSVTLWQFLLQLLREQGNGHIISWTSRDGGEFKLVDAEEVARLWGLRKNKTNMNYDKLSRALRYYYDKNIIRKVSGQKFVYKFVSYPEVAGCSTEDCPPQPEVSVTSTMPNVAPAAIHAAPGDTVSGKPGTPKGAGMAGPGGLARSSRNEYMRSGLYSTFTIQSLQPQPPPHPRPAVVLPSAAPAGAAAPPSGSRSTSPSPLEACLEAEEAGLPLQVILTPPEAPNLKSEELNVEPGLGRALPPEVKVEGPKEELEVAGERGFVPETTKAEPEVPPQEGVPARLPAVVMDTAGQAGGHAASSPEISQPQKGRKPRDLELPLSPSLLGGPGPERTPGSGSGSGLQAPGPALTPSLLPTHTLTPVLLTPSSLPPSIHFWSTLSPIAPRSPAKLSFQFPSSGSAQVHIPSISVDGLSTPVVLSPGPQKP
# In short: as §1
# GABPA = biological target: T3, GABPA (Homo sapiens, UniProt Q06546 1-454)
# T3 sequence: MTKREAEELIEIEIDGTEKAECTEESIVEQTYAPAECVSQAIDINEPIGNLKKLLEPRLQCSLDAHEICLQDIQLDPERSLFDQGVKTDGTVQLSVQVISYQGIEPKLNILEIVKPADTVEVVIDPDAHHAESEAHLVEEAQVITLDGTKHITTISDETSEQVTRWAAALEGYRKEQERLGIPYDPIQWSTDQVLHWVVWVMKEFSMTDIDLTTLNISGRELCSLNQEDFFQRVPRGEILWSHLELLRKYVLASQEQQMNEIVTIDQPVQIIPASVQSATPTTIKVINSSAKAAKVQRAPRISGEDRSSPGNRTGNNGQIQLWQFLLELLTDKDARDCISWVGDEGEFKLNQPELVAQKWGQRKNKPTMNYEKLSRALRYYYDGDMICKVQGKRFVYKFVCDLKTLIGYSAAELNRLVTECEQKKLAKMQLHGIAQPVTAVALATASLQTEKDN
# In short: as §1
# ERG = biological target: T4, ERG (Homo sapiens, UniProt P11308 1-479)
# T4 sequence: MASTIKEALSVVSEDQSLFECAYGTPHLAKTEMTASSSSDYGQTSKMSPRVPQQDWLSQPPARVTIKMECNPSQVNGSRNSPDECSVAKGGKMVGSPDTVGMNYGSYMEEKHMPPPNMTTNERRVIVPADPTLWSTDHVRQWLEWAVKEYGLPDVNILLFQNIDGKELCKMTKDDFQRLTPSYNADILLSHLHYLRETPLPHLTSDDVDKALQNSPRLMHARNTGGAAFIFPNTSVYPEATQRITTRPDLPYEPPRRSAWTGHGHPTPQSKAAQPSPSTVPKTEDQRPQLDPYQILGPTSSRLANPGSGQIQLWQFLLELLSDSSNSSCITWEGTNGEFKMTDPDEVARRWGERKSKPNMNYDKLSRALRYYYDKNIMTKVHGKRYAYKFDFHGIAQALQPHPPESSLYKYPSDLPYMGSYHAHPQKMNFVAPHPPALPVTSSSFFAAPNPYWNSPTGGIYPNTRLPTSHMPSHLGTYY
# In short: as §1
# ELF1 = ELF1 (Homo sapiens, UniProt P32519 1-619)
# In short: as §1
# EHF = biological target: T5, EHF (Homo sapiens, UniProt Q9NZC4 1-300)
# T5 sequence: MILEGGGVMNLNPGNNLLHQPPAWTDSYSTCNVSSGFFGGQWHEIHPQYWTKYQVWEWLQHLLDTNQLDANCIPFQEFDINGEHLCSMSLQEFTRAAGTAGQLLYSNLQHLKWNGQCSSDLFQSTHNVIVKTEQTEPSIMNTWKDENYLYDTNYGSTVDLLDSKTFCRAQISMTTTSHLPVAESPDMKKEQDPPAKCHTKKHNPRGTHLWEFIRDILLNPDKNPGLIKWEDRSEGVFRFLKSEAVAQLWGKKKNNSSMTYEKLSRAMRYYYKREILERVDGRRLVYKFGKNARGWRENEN
# In short: as §1
# SPI1 = SPI1 (Homo sapiens, UniProt P17947 1-270)
# In short: as §1
# SPIB = SPIB (Homo sapiens, UniProt Q01892 1-262)
# In short: as §1
# ELK3 = biological target: T6, ELK3 (Homo sapiens, UniProt P41970 1-407)
# T6 sequence: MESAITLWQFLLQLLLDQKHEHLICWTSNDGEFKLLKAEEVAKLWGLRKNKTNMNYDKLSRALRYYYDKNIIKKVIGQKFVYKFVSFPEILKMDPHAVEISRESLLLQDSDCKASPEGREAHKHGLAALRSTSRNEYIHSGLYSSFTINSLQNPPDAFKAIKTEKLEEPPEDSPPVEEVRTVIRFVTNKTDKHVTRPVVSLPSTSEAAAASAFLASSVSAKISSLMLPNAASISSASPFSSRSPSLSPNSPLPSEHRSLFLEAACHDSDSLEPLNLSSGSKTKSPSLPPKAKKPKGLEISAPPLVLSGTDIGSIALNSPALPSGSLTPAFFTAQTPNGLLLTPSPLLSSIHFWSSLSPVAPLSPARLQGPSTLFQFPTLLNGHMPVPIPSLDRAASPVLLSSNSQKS
# In short: as §1
# Chain of ELF1 (P32519 whole entry): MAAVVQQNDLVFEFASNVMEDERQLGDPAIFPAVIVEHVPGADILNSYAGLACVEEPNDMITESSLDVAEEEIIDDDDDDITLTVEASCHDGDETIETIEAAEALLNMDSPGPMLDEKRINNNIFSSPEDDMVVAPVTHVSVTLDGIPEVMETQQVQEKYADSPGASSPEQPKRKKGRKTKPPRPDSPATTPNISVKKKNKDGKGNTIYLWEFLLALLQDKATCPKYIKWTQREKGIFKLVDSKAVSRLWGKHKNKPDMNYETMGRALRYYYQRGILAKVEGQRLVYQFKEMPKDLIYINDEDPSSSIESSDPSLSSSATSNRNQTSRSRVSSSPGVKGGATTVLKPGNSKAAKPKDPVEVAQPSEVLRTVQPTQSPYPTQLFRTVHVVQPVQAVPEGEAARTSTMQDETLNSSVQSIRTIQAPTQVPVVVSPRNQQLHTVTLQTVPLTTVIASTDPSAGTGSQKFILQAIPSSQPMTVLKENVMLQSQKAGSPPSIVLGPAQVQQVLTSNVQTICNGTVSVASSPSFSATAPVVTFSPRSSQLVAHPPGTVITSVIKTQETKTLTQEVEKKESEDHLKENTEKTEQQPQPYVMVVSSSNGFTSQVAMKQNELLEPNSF
# Chain of SPIB (Q01892 whole entry): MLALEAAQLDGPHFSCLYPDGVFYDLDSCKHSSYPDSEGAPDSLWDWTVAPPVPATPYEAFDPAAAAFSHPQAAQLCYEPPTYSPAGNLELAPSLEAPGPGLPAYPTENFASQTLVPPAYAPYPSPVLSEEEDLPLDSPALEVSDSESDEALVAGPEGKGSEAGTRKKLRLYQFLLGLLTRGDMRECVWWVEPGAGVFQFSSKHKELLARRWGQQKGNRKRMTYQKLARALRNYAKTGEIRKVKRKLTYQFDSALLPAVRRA
sequence,measurement,setting,value
ACGATA,binding signal,FLI1,"1.19 fold enrichment (6-mer frequency, TF over GST control)"
same,binding signal,ELK1,"1.12 fold enrichment (6-mer frequency, TF over GST control)"
same,binding signal,GABPA,"1.23 fold enrichment (6-mer frequency, TF over GST control)"
same,binding signal,ERG,"1.14 fold enrichment (6-mer frequency, TF over GST control)"
same,binding signal,ELF1,"1.19 fold enrichment (6-mer frequency, TF over GST control)"
same,binding signal,EHF,"1.15 fold enrichment (6-mer frequency, TF over GST control)"
same,binding signal,SPI1,"1.09 fold enrichment (6-mer frequency, TF over GST control)"
same,binding signal,SPIB,"1.23 fold enrichment (6-mer frequency, TF over GST control)"
same,binding signal,ELK3,"1.16 fold enrichment (6-mer frequency, TF over GST control)"
